Potency and outcome data for eleven molecules are collected here from PubChem BioAssay (Tox21).

Experiment [1] addresses Estrogen receptor beta (Homo sapiens) (UniProt Q92731). Briefly: qHTS assay to identify small molecule agonists of the estrogen receptor beta (ER-beta) signaling pathway (AID 1259377; active = well fitted activation curve with a large enough effect in the signal ratio in the repeat runs, not every such curve was filed as active; the % refers to the signal ratio). Put shortly:
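qHTS in ER-beta-UAS-bla HEK293T cells: 6 hr settling, then 16 hr compound at 37C, then LiveBLAzer substrate 2 h at RT before fluorescence reading.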
In general terms: Quantitative high-throughput screening tests each substance at several concentrations.

A short description of experiment [2]: qHTS assay to identify small molecule agonists of the androgen receptor (AR) signaling pathway in the presence of an antagonist - cell viability counter screen (AID 1259379). Note: nearly all actives have a fitted effect of over 25% in size. Note: potency is the fitted concentration of half-maximal effect. The method, boiled down: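 MDA-kb2 viability measured by CellTiter-Fluor fluorescence in the same wells as the luciferase signal; nilutamide 3.0uM final; 15-point compound titration; 16 hr at 37C.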

The nature of experiment [3]: qHTS assay to identify small molecule antagonists of the estrogen receptor beta (ER-beta) signaling pathway - cell viability counter screen (AID 1259382). Note: series mostly up to about 92 µM; nearly all actives have a fitted effect of over 55% in size. Put shortly: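 Readout: luminescence, CellTiter-Glo, same wells as bla assay. System: ER-beta-UAS-bla GripTite HEK293T, 2% charcoal-stripped FBS. Exposure: compounds plus 1nM 17-beta-estradiol, 16 hr, 37C.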
The target of experiment [4] is Estrogen receptor (Homo sapiens) (UniProt P03372). Briefly: qHTS assay to identify small molecule agonists of the estrogen receptor alpha (ER-alpha) signaling pathway in the presence of an antagonist (AID 1259383; calls by dose curve; note: top concentration of the series differs between compounds; nearly all actives have a fitted effect of over 15% in size). The method, boiled down: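 Quantitative HTS confirmation: compounds titrated at 15 concentrations onto estrogen-deprived VM7Luc4E2 cells carrying a four-ERE luciferase construct, with ICI-182,780 present at 10.0nM final. Signal is luminescence after 22hr exposure.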

The nature of experiment [5]: qHTS assay to identify small molecule agonists or antagonists of the thyroid stimulating hormone receptor (TSHR) signaling pathway - wild type cell line counter screen (AID 1259384; calls by dose curve). The method, boiled down: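 Wild-type HEK293 cells were plated 18 h at 37 C/5% CO2, pin-dosed with compound plus Ro20-1724 medium, held 30 min at room temperature, then given cAMP-d2 and anti-cAMP-cryptate; fluorescence was read after 1 h. Fifteen concentrations, triplicate.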

In experiment [6] the target is Thyrotropin receptor (Homo sapiens) (UniProt P16473). Nature of the experiment: qHTS assay to identify small molecule antagonists of the thyroid stimulating hormone receptor (TSHR) signaling pathway (AID 1259385; calls by dose curve; note: nearly all actives have a fitted effect of over 20% in size). Put shortly: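 TSHR-HEK293 cells were plated and held 18 h at 37C/5% CO2, then given compound plus Ro20-1724 and stimulated with TSH at 1.5 ng/mL final. After 30 min at room temperature, cAMP was detected with cAMP-d2/anti-cAMP-cryptate (1 h) by fluorescence.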

A short description of experiment [7]: qHTS assay to identify small molecule agonists of the estrogen receptor alpha (ER-alpha) signaling pathway in the presence of an antagonist - cell viability counter screen (AID 1259386).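 Note: series mostly up to about 92 µM; cells exposed to compounds for 22 h at 37 °C before the viability read; nearly all actives have a fitted effect of over 30% in size.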 The method, boiled down:
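The test measures whether compounds kill ER-alpha reporter cells (VM7Luc4E2) under antagonist co-treatment (ICI-182,780, 10.0nM). Fluorescence from CellTiter-Fluor is read after a 22hr exposure.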

Experiment [8] addresses Progesterone receptor (Homo sapiens) (UniProt P06401). Briefly: qHTS assay to identify small molecule agonists of the progesterone receptor (PR) signaling pathway (AID 1346784; calls by dose curve; note: nearly all actives have a fitted effect of over 30% in size). Put shortly:
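Fluorescence from LiveBLAzer B/G FRET substrate cleavage (2 hr, RT) reported PR activation in PR-UAS-bla HEK 293T cells treated 16 hr at 37C/5% CO2 with compounds; medium contained 2% charcoal-stripped FBS.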

Experiment [9] has the same target. Nature of the experiment: qHTS assay to identify small molecule antagonists of the progesterone receptor (PR) signaling pathway (AID 1346795; active = well fitted inhibition curve with a large enough effect in the signal ratio in the repeat runs, not every such curve was filed as active; the % refers to the signal ratio; note: potency is the fitted concentration of half-maximal effect). The method, boiled down:
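Fluorescence intensity measured 2 hr after adding beta-lactamase FRET substrate to PR-UAS-bla HEK293T cells that had been co-treated 16 hr with compound and 1 nM R5020 (final concentration) in 2% charcoal-stripped FBS.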

Experiment [10] in a line: qHTS assay to identify small molecule agonists of the TGF-beta/Smad signaling pathway - cell viability counter screen (AID 1346829). Note: top concentration of the series differs between compounds; nearly all actives have a fitted effect of over 45% in size. Put shortly:
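SBE-bla HEK 293T cells plated overnight, compound exposure 5 hr at 37 C. Viability read in the same wells by CellTiter-Glo luminescence after 30 min at room temperature, following the beta-lactamase read.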

Experiment [11] is described as follows: qHTS assay to identify small molecule agonists of the TGF-beta/Smad signaling pathway (AID 1346859; active = well fitted activation curve with a large enough effect in the signal ratio in the repeat runs, not every such curve was filed as active; the % refers to the signal ratio; note: series mostly up to about 77 µM). Put shortly:
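After overnight seeding, SBE-bla HEK 293T cells are dosed with compounds in DMSO and kept 5 hr at 37 C, 5% CO2. LiveBLAzer-type FRET substrate is then applied for 2 hr at room temperature.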

Experiment [12] addresses Thyrotropin-releasing hormone receptor (Homo sapiens) (UniProt P34981). Nature of the experiment: qHTS assay to identify small molecule agonists of the thyrotropin-releasing hormone receptor (TRHR) signaling pathway (AID 1346891; calls by dose curve;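 note: HEK293 cells expressing TRHR with calcium dye readout; series mostly up to about 58 µM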). Put shortly:
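Compounds were tested as agonists at 15 concentrations, in triplicate, on TRHR-Hek293 cells; calcium-sensitive dye fluorescence was recorded for 3 min following addition.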

Experiment [13] can be described thus: qHTS assay to identify small molecule agonists of the estrogen receptor beta (ER-beta) signaling pathway - cell viability counter screen (AID 1259380). Note: nearly all actives have a fitted effect of over 30% in size. Note: potency is the fitted concentration of half-maximal effect. Put shortly:
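Measured: luminescence from CellTiter-Glo after 30 min at room temperature, added to wells already read for the LiveBLAzer FRET reporter (2 hr substrate); ER-beta-UAS-bla HEK293T cells had 16 hr compound treatment at 37C, 5% CO2.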

The target in experiment [14] is Androgen receptor (Homo sapiens) (UniProt P10275). Nature of the experiment: qHTS assay to identify small molecule agonists of the androgen receptor (AR) signaling pathway in the presence of an antagonist (AID 1259381; calls by dose curve; note: nearly all actives have a fitted effect of over 15% in size; note: potency is the fitted concentration of half-maximal effect). Put shortly: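 Luminescent ONE-Glo read, 30min at room temperature, follows 16hr compound exposure (15 concentrations) of MDA-kb2 cells at 37C, 0% CO2, with nilutamide added at 3.0uM final.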

Experiment [15] is described as follows: qHTS assay to identify small molecule antagonists of the progesterone receptor (PR) signaling pathway - cell viability counter screen (AID 1346798). Note: series mostly up to about 92 µM; nearly all actives have a fitted effect of over 50% in size. The method, boiled down:
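CellTiter-Glo luminescence; PR-UAS-bla HEK293T, 3,000 cells/well; compound + R5020, 16 hr, 37C/5% CO2; 30 min RT before read.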

Experiment [16] can be described thus: qHTS assay to identify small molecule agonists of the progesterone receptor (PR) signaling pathway - cell viability counter screen (AID 1346799; calls by dose curve; note: nearly all actives have a fitted effect of over 45% in size). The method, boiled down: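 In parallel with the beta-lactamase readout, cytotoxicity toward PR-UAS-bla HEK293T cells was measured by CellTiter-Glo luminescence following 16 hr compound incubation in 2% charcoal-stripped FBS medium.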

A short description of experiment [17]: qHTS assay to identify small molecule antagonists of the TGF-beta/Smad signaling pathway - cell viability counter screen (AID 1346824). Note: nearly all actives have a fitted effect of over 50% in size. Put shortly:
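SBE-bla HEK 293T cells were plated overnight at 37 C, then given compounds in DMSO plus TGF-beta1 (added as 0.25 ng/mL solution) for 5 hr. After the bla read, CellTiter-Glo was added to the same wells and luminescence read after 30 min at room temperature.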

In experiment [18] the target is Thyrotropin-releasing hormone receptor (Homo sapiens) (UniProt P34981). Briefly: qHTS assay to identify small molecule antagonists of the thyrotropin-releasing hormone receptor (TRHR) signaling pathway (AID 1346877; active = well fitted inhibition curve with a large enough effect in the repeat runs, not every such curve was filed as active; note: series mostly up to about 51 µM). Put shortly:
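Overnight-plated (18 h, 37 °C) HEK293 cells expressing TRHR were dye-loaded 2 h, treated with compound, then stimulated with TRH at 1 nM final. Fluorescence intensity was captured every second for 3 min.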

The target of experiment [19] is Estrogen receptor beta (Homo sapiens) (UniProt Q92731). Briefly: qHTS assay to identify small molecule antagonists of the estrogen receptor beta (ER-beta) signaling pathway (AID 1259378; active = well fitted inhibition curve with a large enough effect in the signal ratio in the repeat runs, not every such curve was filed as active; the % refers to the signal ratio; note: potency is the fitted concentration of half-maximal effect). Put shortly:
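ER-beta-UAS-bla HEK293T (GripTite) cells in 2% charcoal-stripped FBS medium were preincubated 6 hr at 37C, dosed with compound, then stimulated with 1 nM E2 (final) for 16 hr; beta-lactamase reporter read by B/G FRET fluorescence after 2 hr substrate loading.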

Inconclusive results are not listed. Active and inactive are the calls of the source. Unless noted, calls come from the whole dose curve; as a rule, active = well fitted curve in the direction sought with a large enough effect in the repeat runs; inconclusive = weak or mixed curves; inactive = no such curve, though single readings can be large; an effect the other way counts as inactive or inconclusive.

Sequence of Thyrotropin receptor (Homo sapiens) (P16473 whole entry, looked up): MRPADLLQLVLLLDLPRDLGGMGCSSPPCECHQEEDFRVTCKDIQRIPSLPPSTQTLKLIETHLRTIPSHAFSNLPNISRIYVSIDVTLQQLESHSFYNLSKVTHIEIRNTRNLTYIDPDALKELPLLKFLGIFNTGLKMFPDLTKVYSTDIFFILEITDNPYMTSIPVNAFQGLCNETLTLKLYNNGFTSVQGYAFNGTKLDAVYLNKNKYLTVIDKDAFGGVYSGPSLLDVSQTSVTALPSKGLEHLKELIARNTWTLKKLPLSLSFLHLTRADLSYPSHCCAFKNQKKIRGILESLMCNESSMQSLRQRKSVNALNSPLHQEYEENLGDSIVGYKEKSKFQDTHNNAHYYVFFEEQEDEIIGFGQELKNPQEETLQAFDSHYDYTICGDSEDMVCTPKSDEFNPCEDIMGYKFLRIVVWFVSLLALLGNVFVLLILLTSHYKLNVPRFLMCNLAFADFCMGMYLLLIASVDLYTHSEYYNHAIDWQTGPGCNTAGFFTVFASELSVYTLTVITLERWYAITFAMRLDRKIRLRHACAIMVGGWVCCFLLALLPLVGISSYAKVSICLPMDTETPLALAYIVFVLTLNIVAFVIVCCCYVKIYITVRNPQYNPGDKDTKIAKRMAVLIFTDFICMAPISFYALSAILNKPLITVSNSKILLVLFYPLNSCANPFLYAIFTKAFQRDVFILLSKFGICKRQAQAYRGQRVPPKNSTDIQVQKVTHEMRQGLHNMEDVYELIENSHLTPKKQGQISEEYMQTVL
Sequence of Thyrotropin-releasing hormone receptor (Homo sapiens) (P34981 whole entry, looked up): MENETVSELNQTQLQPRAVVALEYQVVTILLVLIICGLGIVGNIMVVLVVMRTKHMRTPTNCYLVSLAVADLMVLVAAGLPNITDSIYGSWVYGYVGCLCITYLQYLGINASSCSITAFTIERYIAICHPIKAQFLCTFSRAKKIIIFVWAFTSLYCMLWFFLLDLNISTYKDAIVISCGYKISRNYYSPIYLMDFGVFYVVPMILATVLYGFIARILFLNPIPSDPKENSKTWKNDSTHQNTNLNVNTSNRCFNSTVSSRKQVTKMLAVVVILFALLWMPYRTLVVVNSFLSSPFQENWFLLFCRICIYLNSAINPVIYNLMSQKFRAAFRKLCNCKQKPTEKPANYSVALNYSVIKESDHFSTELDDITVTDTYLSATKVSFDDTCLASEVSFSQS
Sequence of Progesterone receptor (Homo sapiens) (P06401 whole entry, looked up): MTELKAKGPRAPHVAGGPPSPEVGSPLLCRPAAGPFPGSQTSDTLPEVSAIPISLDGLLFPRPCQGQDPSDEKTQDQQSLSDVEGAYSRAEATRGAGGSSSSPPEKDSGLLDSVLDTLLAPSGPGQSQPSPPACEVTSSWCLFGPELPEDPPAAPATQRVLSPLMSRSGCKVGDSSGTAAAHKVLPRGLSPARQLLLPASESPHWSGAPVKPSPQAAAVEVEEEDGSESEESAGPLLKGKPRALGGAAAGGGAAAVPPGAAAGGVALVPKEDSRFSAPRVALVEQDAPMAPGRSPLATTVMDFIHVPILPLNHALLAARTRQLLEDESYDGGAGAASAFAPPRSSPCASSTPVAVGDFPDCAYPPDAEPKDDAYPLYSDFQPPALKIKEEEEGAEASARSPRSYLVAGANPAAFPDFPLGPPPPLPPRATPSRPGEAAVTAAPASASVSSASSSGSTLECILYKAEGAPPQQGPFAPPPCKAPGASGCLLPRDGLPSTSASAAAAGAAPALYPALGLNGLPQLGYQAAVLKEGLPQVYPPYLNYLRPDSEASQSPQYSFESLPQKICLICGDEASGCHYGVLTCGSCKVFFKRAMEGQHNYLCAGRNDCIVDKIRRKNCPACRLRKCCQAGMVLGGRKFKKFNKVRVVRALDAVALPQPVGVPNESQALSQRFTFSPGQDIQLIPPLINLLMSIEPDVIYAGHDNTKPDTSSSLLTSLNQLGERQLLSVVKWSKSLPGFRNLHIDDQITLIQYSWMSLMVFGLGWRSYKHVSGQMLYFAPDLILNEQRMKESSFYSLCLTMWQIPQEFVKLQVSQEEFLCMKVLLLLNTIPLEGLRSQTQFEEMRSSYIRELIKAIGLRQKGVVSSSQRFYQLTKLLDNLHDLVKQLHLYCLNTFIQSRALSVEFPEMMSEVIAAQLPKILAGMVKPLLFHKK
Sequence of Estrogen receptor (Homo sapiens) (P03372 whole entry, looked up): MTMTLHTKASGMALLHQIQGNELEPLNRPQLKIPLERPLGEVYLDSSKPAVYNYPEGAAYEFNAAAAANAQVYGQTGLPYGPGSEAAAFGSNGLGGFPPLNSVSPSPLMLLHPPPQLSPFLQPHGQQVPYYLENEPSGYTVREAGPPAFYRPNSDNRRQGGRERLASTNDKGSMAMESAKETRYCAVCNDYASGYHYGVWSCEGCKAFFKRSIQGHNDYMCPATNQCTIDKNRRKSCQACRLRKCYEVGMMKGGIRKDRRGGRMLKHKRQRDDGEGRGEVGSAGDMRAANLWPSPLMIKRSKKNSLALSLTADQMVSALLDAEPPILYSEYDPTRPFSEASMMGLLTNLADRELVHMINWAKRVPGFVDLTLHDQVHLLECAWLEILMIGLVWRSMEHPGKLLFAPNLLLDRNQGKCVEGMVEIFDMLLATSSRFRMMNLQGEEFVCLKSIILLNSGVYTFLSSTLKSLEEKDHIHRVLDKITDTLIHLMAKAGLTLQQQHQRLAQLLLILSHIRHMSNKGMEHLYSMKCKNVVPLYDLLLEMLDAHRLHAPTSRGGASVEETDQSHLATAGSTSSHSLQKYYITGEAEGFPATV
Sequence of Estrogen receptor beta (Homo sapiens) (Q92731 whole entry, looked up): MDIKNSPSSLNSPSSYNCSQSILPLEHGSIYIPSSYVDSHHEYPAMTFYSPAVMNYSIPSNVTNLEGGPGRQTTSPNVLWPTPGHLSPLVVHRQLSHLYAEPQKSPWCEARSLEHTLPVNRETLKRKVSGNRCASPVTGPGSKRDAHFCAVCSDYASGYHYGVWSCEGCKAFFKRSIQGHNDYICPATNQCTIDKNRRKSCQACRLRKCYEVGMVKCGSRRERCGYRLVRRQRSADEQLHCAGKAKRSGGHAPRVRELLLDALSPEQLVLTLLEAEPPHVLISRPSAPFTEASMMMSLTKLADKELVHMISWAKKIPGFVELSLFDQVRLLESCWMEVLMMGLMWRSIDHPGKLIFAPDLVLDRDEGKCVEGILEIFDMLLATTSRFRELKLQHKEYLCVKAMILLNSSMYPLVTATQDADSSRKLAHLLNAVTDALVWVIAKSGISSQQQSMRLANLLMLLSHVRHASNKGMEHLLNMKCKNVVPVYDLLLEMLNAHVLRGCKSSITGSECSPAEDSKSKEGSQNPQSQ
Sequence of Androgen receptor (Homo sapiens) (P10275 whole entry, looked up): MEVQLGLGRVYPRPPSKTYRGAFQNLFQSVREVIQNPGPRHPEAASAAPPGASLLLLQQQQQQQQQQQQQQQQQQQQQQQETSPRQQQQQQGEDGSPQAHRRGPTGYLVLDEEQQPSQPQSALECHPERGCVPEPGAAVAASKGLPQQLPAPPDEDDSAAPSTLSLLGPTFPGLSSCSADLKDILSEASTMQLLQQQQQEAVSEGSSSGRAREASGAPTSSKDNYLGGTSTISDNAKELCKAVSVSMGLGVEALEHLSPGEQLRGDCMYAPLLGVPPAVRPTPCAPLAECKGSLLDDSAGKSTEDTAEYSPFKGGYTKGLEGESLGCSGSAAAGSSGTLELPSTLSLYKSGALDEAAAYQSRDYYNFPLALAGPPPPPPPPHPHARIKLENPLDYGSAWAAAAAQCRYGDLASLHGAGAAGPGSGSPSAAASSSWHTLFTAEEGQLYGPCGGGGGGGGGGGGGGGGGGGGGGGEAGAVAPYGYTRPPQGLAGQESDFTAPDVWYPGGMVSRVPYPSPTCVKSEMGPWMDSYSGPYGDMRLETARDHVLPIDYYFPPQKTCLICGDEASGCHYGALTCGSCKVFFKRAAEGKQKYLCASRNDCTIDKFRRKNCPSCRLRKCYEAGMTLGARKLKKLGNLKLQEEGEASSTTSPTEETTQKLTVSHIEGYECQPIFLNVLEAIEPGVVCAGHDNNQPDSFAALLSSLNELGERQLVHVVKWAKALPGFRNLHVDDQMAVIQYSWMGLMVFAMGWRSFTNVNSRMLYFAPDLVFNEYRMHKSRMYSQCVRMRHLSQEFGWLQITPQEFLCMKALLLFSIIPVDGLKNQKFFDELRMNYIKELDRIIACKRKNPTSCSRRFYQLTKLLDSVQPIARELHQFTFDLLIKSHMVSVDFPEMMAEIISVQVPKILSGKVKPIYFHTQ

For the molecule `CCOC(=O)C1=C(C)NC(C)=C(C(=O)OC)C1c1cccc(Cl)c1Cl` (stereo not drawn), the Potency result in [1], in experiment [2], in experiment [3], in [4], in experiment [6] and in experiment [7] was “inactive” each time. The Potency entry in [8], in [10], in experiment [11] and in [12] was “inactive” each time. Further, in experiment [5], the molecule was classed as inactive. Moreover, the Potency in [9] is 3.76 µM (active).
Regarding `C1COC1`, the Potency entry in experiment [1], in experiment [2], in experiment [13], in experiment [14], in experiment [3] and in experiment [4] was “inactive” each time. For the same molecule, the Potency result in experiment [6], in experiment [7], in experiment [8], in [9], in experiment [15] and in [16] was “inactive” throughout. For the same molecule, the Potency result in [17], in [10], in [11] and in [12] was “inactive” throughout. Moreover, the molecule was called inactive in experiment [5] and in experiment [18].
As to `Clc1ccc(Nc2nnc(Cc3ccncc3)c3ccccc23)cc1`, the Potency entry in experiment [1], in experiment [2], in [3], in experiment [4], in [6] and in experiment [7] was “inactive” each time. Also, the Potency result in experiment [8], in [17] and in experiment [11] was “inactive” throughout. For the same molecule, in [5], the molecule was classed as inactive. In addition, the Potency in experiment [9] was 26.6 µM (active).
`CC(C)=CCC/C(C)=C/CC/C(C)=C/C(=O)OCC(=O)[C@@]1(O)CC[C@H]2[C@@H]3CCC4=CC(=O)C=C[C@]4(C)[C@H]3[C@@H](O)C[C@@]21C`: the Potency result in experiment [1], in experiment [3], in experiment [4], in [8], in experiment [11] and in experiment [12] was “inactive” in each case. For the same molecule, the Potency in experiment [19] was 13.3 µM (active); in experiment [2], 26.6 µM (active); in experiment [14], 0.335 µM (active). Also, in [5], the call was inactive.
Consider `O=C(CCCN1CC=C(n2c(=O)[nH]c3ccccc32)CC1)c1ccc(F)cc1`, for which the Potency entry in experiment [1], in experiment [19], in [2], in [4], in experiment [6] and in experiment [7] was “inactive” each time. Besides, the Potency entry in experiment [8], in experiment [9], in experiment [15], in experiment [16], in experiment [17] and in [10] was “inactive” throughout. For the same molecule, the Potency result in experiment [12] is “inactive”. Besides, the Potency in experiment [13] is 13.3 µM (active). Also, the molecule was classed as inactive in [5].
For `CN1CCCN=C1COC(=O)C(O)(c1ccccc1)C1CCCCC1` (stereo not drawn), the Potency entry in experiment [1], in experiment [19], in experiment [2], in [13], in experiment [3] and in experiment [4] was “inactive” in each case. For the same molecule, the Potency result in [7], in experiment [8], in experiment [9], in [15], in experiment [16] and in experiment [17] was “inactive” each time. Moreover, the Potency result in experiment [10], in experiment [11] and in experiment [12] was “inactive” in each case. Also, the result in experiment [18] was inactive.
On to `O=c1[nH]ncc2ccccc12`, for which the Potency result in experiment [1], in experiment [2], in experiment [13], in experiment [3], in experiment [4] and in experiment [6] was “inactive” throughout. The Potency result in [7], in [8], in [9], in experiment [15], in [16] and in experiment [17] was “inactive” in each case. Further, the Potency entry in experiment [11] and in experiment [12] was “inactive” each time. The outcome in [5] and in experiment [18] was inactive.
Turning to `COC(=O)C1=C(C)NC(C)=C(C(=O)O[C@@H]2CCCN(Cc3ccccc3)C2)[C@@H]1c1cccc([N+](=O)[O-])c1`, the Potency result in [1], in experiment [2], in [13], in experiment [3], in experiment [4] and in experiment [7] was “inactive” each time. In addition, the Potency result in experiment [17], in experiment [10], in [11] and in experiment [12] was “inactive” throughout. Further, the call in experiment [5] and in experiment [18] was inactive.
With `CC(CCC(=O)O)C(=O)O` (stereo not drawn), the Potency result in [1], in experiment [19], in experiment [2], in experiment [13], in experiment [3] and in experiment [6] was “inactive” throughout. Besides, the Potency result in [7], in [8], in [9], in experiment [15], in experiment [16] and in experiment [17] was “inactive” in each case. For the same molecule, the Potency result in experiment [11] and in [12] was “inactive” in each case. Also, the result in experiment [5] was inactive.
Regarding `c1cc(N(CC2CO2)CC2CO2)ccc1Cc1ccc(N(CC2CO2)CC2CO2)cc1` (stereo not drawn), in experiment [19], the Potency was 27.3 µM (active). Besides, the Potency result in experiment [13], in [14], in experiment [3], in experiment [4], in [17] and in experiment [10] was “inactive” throughout. Moreover, the Potency entry in experiment [12] was “inactive”. Further, the result in experiment [5] and in experiment [18] was inactive.
Take `Oc1c(I)cc(I)c2cccnc12`: the Potency in [19] is 6.68 µM (active); in experiment [9] it was 7.5 µM (active). The Potency entry in experiment [3], in experiment [4], in experiment [6], in experiment [8], in experiment [15] and in experiment [17] was “inactive” each time. In addition, the Potency result in experiment [10], in [11] and in experiment [12] was “inactive” throughout. The result in experiment [5] and in [18] was inactive.
